A selection: hits, their analogues and other compounds. The true share with any hit is near 9.5%.
NS1 inh – influenza NS1 inhibition. AID 2326. 270,000 tested, 0.4% active. Potency, µM (highest dose often 46.1 µM), for the others: top-dose activity, positive = more growth; note: actives are rising curves; nearly all actives have a fitted effect of over 50% in size
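A cell-based growth assay was used: compounds that relieve NS1-induced slow growth of budding yeast raise OD600. Assay medium was yeast nitrogen base with ammonium sulphate and -URA supplement, pH 6.0, with 2% galactose.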
Pf growth 48h – inhibits P. falciparum growth in the first generation, 48 h; P. falciparum luciferase growth in erythrocytes, 48 h; 310,000 tested, 5.9% active; Potency, µM (doses to about 28.7 µM), for inactives: at the top dose activity change, negative = inhibition, usual class: inhibitors; active = well fitted inhibition curve with a large enough effect; inconclusive = small, poorly fitted or top-dose-only effect, or another doubt; inactive = no such curve, though single readings can be large or run the other way; note: % is set by controls: 0 for no effect and ±100 for the full control effect
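In quantitative HTS format, infected erythrocytes bearing luciferase-reporter parasites were treated for a single generation at 37 C. Luminescence after adding detection reagent served as the growth measure.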
SARS PLP yeast – blocks SARS-CoV papain-like protease in a yeast assay | 330,000 tested, 0.19% active | Potency, µM (highest dose often 32.9 µM), inactives show at the highest dose activity, positive = growth rescue, most hits filed as activators | AID 485353 | S. cerevisiae expressing SARS-CoV PLpro, growth rescue; note: 0% is about no effect; nearly all actives have a fitted effect of over 55% in size
Pf growth 96h – P. falciparum growth inhibition at 96 hour, primary screen for plastid delayed-death inhibitors. P. falciparum luciferase reporter growth, 96 h. 320,000 tested, 6.9% active. Potency, µM (titrated, usually from 28.7 µM), without a hit: at the highest dose activity change, negative = inhibition, most hits filed as inhibitors; active = well fitted inhibition curve with a large enough effect; inconclusive = small, poorly fitted or top-dose-only effect, or another doubt; inactive = no such curve, though single readings can be large or run the other way; note: % is set by controls: 0 for no effect and ±100 for the full control effect
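P. falciparum expressing integrated firefly luciferase grown in erythrocytes (2% hematocrit, 0.05% parasitemia final) with compounds for 96 hours at 37 C, 5% CO2. Growth inhibition read as loss of luminescence after adding luciferase detection reagent.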
RE007 growth inh – less growth of the S. pombe RE007 Vpr strain; Potency, µM (titrated, usually from 92.2 µM), inactives show top-dose activity change, negative = less growth, usual class: inhibitors; 360,000 tested, 0.21% active; S. pombe RE007 Vpr strain, BacTiter-Glo ATP luminescence, 24 h; AID 651644; active = well fitted falling curve with a large enough effect; inconclusive = small, poorly fitted or top-dose-only effect; inactive = no such curve, though single readings can be large or run the other way; note: % is set by controls: 0 for no effect and ±100 for the full control effect; nearly all actives have a fitted effect of over 50% in size
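Fission yeast strain RE007, carrying one chromosomally integrated HIV-1 vpr copy, was seeded at OD 0.01 in PMG+AL medium with 23 nL pinned compound. After 24 h at 30 °C and 99% humidity, viability was read by BacTiter-Glo luminescence.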
An asterisk follows results filed as active; i = inactive; ? = inconclusive; / = no result given; [ ] = dose if it differs, or a comment. Unless noted, calls come from the whole dose curve. Potency is the fitted concentration of half-maximal effect.

SMILES | NS1 inh | Pf growth 48h | SARS PLP yeast | Pf growth 96h | RE007 growth inh
Cc1cc(=O)oc2c1c(C)nn2-c1cccc(Cl)c1 | -6% | 2% | 2% | 3%[5.75 µM] | 0%
O=C(CCc1ccncc1)N1CCCC(Nc2ccc(F)c(F)c2)C1 (stereo unspecified) | -3% | 0% | -7% | 13µM* | -8%
C[C@H](CO)N1C[C@H](C)[C@@H](CN(C)S(=O)(=O)c2cn(C)cn2)Oc2ccc(NC(=O)Cc3ccccc3)cc2C1=O | / | / | 19% | / | -13%
COc1ccc(-n2c(COc3ccc4ccccc4c3)nnc2SCC(=O)NCc2ccco2)cc1 | 26% | 10µM* | -3% | / | -7%
O=C(Nc1nccs1)c1cn(-c2ccccc2)nc1-c1ccccc1 | 21% | / | ? | / | 4%
CCOc1ccccc1OCC(=O)Nc1ccc(OC)c(S(=O)(=O)N2CCCCC2)c1 | / | ? | -4% | 12µM* | -20%
CCn1nnc2cc(C(=O)Nc3cc(Cl)ccc3C)ccc21 | / | -6% | 2% | -12% | -2%
COc1cccc(/C=C2\SC(=S)N(CC(=O)N(C)C3CCS(=O)(=O)C3)C2=O)c1 (stereo unspecified) | 11% | -7% | -2% | 4% | 2%
CC1CC(C)(C)CC2(C1)NC(=O)N(CC(=O)N1CCN(S(=O)(=O)c3cccs3)CC1)C2=O (stereo unspecified) | / | 9.3µM* | -9% | ? | -5%
COC(=O)C1=C(c2ccc(OCc3ccccc3)cc2)C[C@@H]2CC[C@H]1N2C(=O)NCc1ccc2c(c1)OCO2 | / | / | / | / | 10%
Cc1cc(C(=O)NC2CCCN(Cc3ccc(Cl)cc3)C2)c(C)o1 (stereo unspecified) | 7% | 10µM* | -5% | ? | -18%
NC(=O)c1ccc(NC(=O)CN2CCOCC2)cc1 | 22% | 14% | 20% | -24% | -6%
CC(=O)O[C@H]1C[C@@H]2OC3C=C(C)CCC3(C)[C@@]1(C)[C@@]21CO1 (stereo partly specified) | / | / | / | / | 3.2µM*
C/C(=N/NC(=O)c1nnn(-c2nonc2N)c1COc1ccccc1)c1ccccc1 | 20% | 16% | 0% | 73% | -3%
CN(C)c1cccc(C(=O)N2CCCC(C(=O)c3cc(F)ccc3F)C2)c1 (stereo unspecified) | -2% | ? | 5% | 30% | -6%
c1ccc(CNc2c3c(nc4ncnn24)CCCC3)nc1 | -2% | 7% | -1% | 8.3µM* | 0%
c1ccc(-n2nnnc2-c2cnc(-c3ccncc3)nc2-c2cccs2)cc1 | -34% | 10µM* | -48% | ? | -1%
Cc1ccnc(NC(=O)CCN2C(=O)c3ccccc3S2(=O)=O)n1 | / | 7% | 28% | 76% | -11%
CC1(C)C(=O)C=C(N2CCCCC2)c2ccccc21 | / | / | / | / | -26%
COc1cccc(NC(=O)CN2C(=O)c3cccnc3Oc3ccc(Cl)cc32)c1 | 14% | 13µM* | 4% | 2% | 1%
Cc1cc(N/N=C/c2ccccc2O)c2ccccc2n1 | -7% | 0.52µM* | 4% | ? | 18%
CCN(CC)c1ccc(N=Cc2c(O)n(CCc3ccc(OC)c(OC)c3)c(=O)[nH]c2=O)cc1 | 5% | 7.4µM* | 8% | 10µM* | 21%
O=C(c1ccc(Cn2c(=O)[nH]c3ccccc3c2=O)cc1)N1CCN(c2ccccc2)CC1 | -14% | ? | 5% | 3.3µM* | 21%
COc1ccc(NC(=O)CSc2nc3c(c(=O)n2-c2ccc(F)cc2)SCC3)cc1 | -1% | -22% | 0% | 10µM* | -17%
Cc1ccnc(NC(=S)NC(=O)/C=C/c2ccc(Cl)cc2)c1 | -10% | 57% | 1% | 4.1µM* | -2%
SMILES | NS1 inh | Pf growth 48h | SARS PLP yeast | Pf growth 96h | RE007 growth inh
COc1ccc(N=C2NC(=O)C(CC(=O)NCCc3ccc(OC)c(OC)c3)S2)cc1 (stereo unspecified) | / | ? | 0% | -37%[5.75 µM] | -19%
COc1ccc(CN2C(=O)c3cccnc3C2Nc2cc(Cl)ccc2OC)cc1 (stereo unspecified) | -7% | 5.2µM* | 0% | ? | 11%
CCC(C)[C@H](NC(=O)N1CCN(c2cccc(C(F)(F)F)c2)CC1)C(=O)OC (stereo partly specified) | 3% | / | -6% | 5.2µM* | 12%
Cc1ccc(C)c(S(=O)(=O)Nc2nc(C)c(C(=O)Nc3ccccc3)s2)c1 | -1% | ? | 17% | 0.66µM* | /
CCC(=O)Nc1cc(-c2nn(C)c(=O)c3ccccc23)ccc1N1CCCCC1 | -6% | 5.2µM* | -1% | 75% | 2%
COc1ccc(N(CC(=O)N2CCc3ccccc32)S(=O)(=O)c2c(C)nn(C)c2C)cc1 | -2% | / | 0% | 8.3µM* | 13%
CCOC(=O)C1=C(N)N(c2ccccc2)C2=C(C(=O)CCC2)C1c1cccnc1 (stereo unspecified) | -6% | -20% | 4% | 5.2µM* | 26%
Clc1cccc(Cl)c1Cn1cnc(=NCc2ccco2)c2[nH]cnc21 | -8% | 15µM* | -2% | / | 8%
c1ccc(-c2csc3ncnc(N4CCOCC4)c23)cc1 | 4% | -4% | -1% | 32% | -18%
Cc1nnc(N/N=C\c2ccc(-c3cccc(C(=O)O)c3)o2)n1N | 0% | 194% | -5% | 31% | -26%
CC(C)OP(=O)(OC(C)C)C1(NS(=O)(=O)c2ccc(Cl)cc2)C=C(Cl)C(=O)C(Cl)=C1 | -26% | ? | 2% | ? | -8%
CO[C@H]1C=CO[C@@]2(C)Oc3c(C)c(O)c4c(O)c(c(C=NN5CCN(C)CC5)c(O)c4c3C2=O)NC(=O)C(C)=CC=C[C@H](C)[C@H](O)[C@@H](C)[C@@H](O)[C@@H](C)[C@H](OC(C)=O)[C@@H]1C | 1% | 1.2µM* | -1% | 1.2µM* | 0%[18.4 µM]
O=C(NCCCN1CCOCC1)c1ccc2c(c1)N(Cc1ccccc1)C(=O)c1ccccc1S2=O (stereo unspecified) | 12% | ? | 4% | 7% | 4%
Cc1ccc(NC(=O)C2CSC3(C)CCC(=O)N23)cc1S(=O)(=O)N1CCCCCC1 (stereo unspecified) | / | ? | 4% | ? | 10%
O=C(COC(=O)Cc1ccc(S(=O)(=O)N2CCOCC2)s1)Nc1ccccc1Cl | / | / | -5% | / | 7%
c1ccc2c(c1)OC(CCCN1CCCCC1)c1ccccc1S2 (stereo unspecified) | -6% | 13µM* | -3% | 10µM* | -15%
CCOc1ccc(CN2CCNC(=O)C2CC(=O)NCc2csc(C(C)C)n2)cc1 (stereo unspecified) | 18% | ? | -4% | 2% | 2%
O=c1cc(N2CCCCC2)c(-c2ccccc2)n[nH]1 | / | -17% | -4% | 9% | 10%
COc1ccc(C(C(=O)NC2CCCCC2)N(C(=O)CCl)c2ccc(OC)cc2)cc1 (stereo unspecified) | 18% | -17% | -12% | 9.3µM* | 7%
O=C(CSc1nnc(-c2ccco2)n1Cc1ccccc1)NC(=O)NCc1ccccc1 | -7% | ? | -8% | 12µM* | -2%
S=C(NCc1cccnc1)NCc1cccnc1 | / | -7% | 1% | 10µM* | 11%
O=C(CCl)c1ccc2c(c1)CCN2C(=O)C1CCCCC1 | / | ? | -7% | ? | 11µM*
Cc1ccc(C2=NCCn3nc4cc(C(F)(F)F)ccc4c32)cc1 | / | ? | -5% | 38% | 1%
COCCNS(=O)(=O)c1cc2[nH]c3c(c2cc1C)C(=O)CC(C)(C)C3 | -1% | -2% | 1% | ? | -5%
COc1cccc(OC)c1C(=O)Nc1cc2c(cc1N1CCOCC1)n(C)c(=O)n2C | 0% | 8.3µM* | -4% | ? | -2%
COc1ccc(CNC(=O)C2(CC3CC(c4ccccc4)=NO3)CCN(C(=O)Cc3ccc(F)cc3)CC2)cc1 (stereo unspecified) | / | / | / | / | 2%
